The text below walks through data of PubChem BioAssay (EPA / NIEHS).

Records with an inconclusive call do not appear. Calls of active or inactive are those of the source. How the source made its calls: active means hit-call score of the fitted dose curve at least 0.9, where 1 is the maximum; inconclusive means response in the unintended direction; inactive means score below 0.9.

One may read the AC50 as the concentration at which the activity in the assay is half-maximal.

The nature of the first test: Tanguay_ZF_120hpf_PE_legacy: (Legacy) Oregon State University Tanguay Lab 120 Hour Post-fertilization zebrafish Assay for Pericardial Edema (AID 2283640).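 On AC50: potency for increased incidence of pericardial edema versus DMSO baseline.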 In a few lines: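 Tropical 5D wild-type zebrafish embryos were exposed statically to 120 hpf at 28C, sealed and foil-covered, in 0.64% DMSO final. Pericardial edema was scored present/absent by brightfield microscopy; dead embryos were not scored.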
On to `COc1cccc([C@H](O)C2CCN(CCc3ccc(F)cc3)CC2)c1OC`, for which the AC50 is 38.7 µM (active). Consider `OC12N=C(c3ccccc3)SC1Cc1cc(Cl)ccc12` (stereo not given), for which the AC50 is 45.8 µM (active).

Turning to `Oc1ccc2ccccc2c1`, the call was inactive.

`CCCCCCCCN(C)CCCCCCCC`: the compound was called inactive.

Regarding `Cc1oc2c(NC(=O)c3c(Cl)cccc3Cl)cccc2c1C(C)(C)O`, the compound was classed as inactive. For the compound `Clc1cc(Cl)c2c(c1)N=C1CCCCCN1C2`, the AC50 was 24.9 µM (active). `c1ccc2ccccc2c1`: the compound was classed as inactive. On to `C[C@]12CC[C@@H]3c4ccc(O)cc4CC[C@H]3[C@@H]1CCC2=O`, for which the call was inactive. On to `O=C(O)Cn1c(=O)n(Cc2ccc(Br)cc2F)c(=O)c2ccc(Cl)cc21`, for which the outcome was inactive.

For `O=c1[nH]sc2ccccc12`, the compound was called inactive. On to `CCCCCCCCCCCO`, for which the outcome was inactive. Regarding `CCO[Si](CCCNC(N)=O)(OCC)OCC`, the compound was classed as inactive. Take `COCC(C)OCC(C)OCC(C)O` (stereo not given): the outcome was inactive.

As for `Cc1ncc(CO)c(CO)c1O`, the compound was called inactive. For the compound `CCOC(=O)O[C@H](C)OC(=O)c1ccc2c(c1)cc(C(=O)NC1CCN(C(C)C)CC1)n2Cc1cc(-c2ccc(Cl)s2)on1`, the result was inactive.

Turning to `CC(O)CC(C)(C)O` (stereo not given), the call was inactive.

For `CC1=CC(=O)/C(=C(/C)O)C(=O)O1`, the compound was classed as inactive. For the compound `C[C@]12CC[C@@H]3c4ccc(O)cc4CC[C@H]3[C@@H]1CC[C@H]2O`, the result was inactive. As to `c1ccc(C[n+]2cccc3ccccc32)cc1`, the call was inactive. On the same count and under the same terms, in the case of `CC(C)(C)c1cc(/C=C2\SC(N)=NC2=O)cc(C(C)(C)C)c1O` it was “inactive”; in that of `CC[C@H](NC(=O)c1cc(F)ccc1NS(=O)(=O)c1cccc2cccnc12)c1ccccc1`, “inactive”. Still for that read-out and setting: the result for `CCCCOC(=O)CC(CC(=O)OCCCC)(OC(C)=O)C(=O)OCCCC` reads “inactive”; that for `CCCCCCCCCCCCO`, “inactive”; that for `OCCO`, “inactive”. In the case of `CCCC(=O)OCCC(C)C`, the outcome was inactive.

Turning to `O=c1ccc2ccccc2o1`, the compound was classed as inactive. As to `O=C(O)c1ccccc1-n1cc(C(=O)O)c(=O)c2cc(Nc3c(F)cc(F)cc3Cl)c(Cl)cc21`, the compound was called inactive. As to `Cc1cc2c(cc1C(F)(F)F)N(C(=O)Nc1ccc(Oc3cccnc3C)nc1)CC2`, the outcome was inactive. On the same count and under the same terms, in the case of `CC[C@@H]1C[C@H](N(Cc2cc(C(F)(F)F)cc(C(F)(F)F)c2)C(C)=O)c2cc(C(F)(F)F)ccc2N1C(=O)OC(C)C` it was “inactive”.

Consider `Cc1occc1C(=O)Nc1ccc(C(=O)N2CCC(F)(F)/C(=C\C(=O)N3CCC(N4CCCCC4)CC3)c3ccccc32)cc1`, for which the outcome was inactive. As to `CC(C)(O)c1ccc(CNC(=O)c2cccnc2Oc2ccc3nonc3c2)cc1`, the result was inactive. As to `CN1C(=O)CC[C@H]1c1cccnc1`, the result was inactive. Take `O=C=NCCCCCCN=C=O`: the result was inactive. Still for that read-out and setting: the result for `O=C(O)c1ccccc1C(=O)OCc1ccccc1` reads “inactive”.

A further test in a line: Tanguay_ZF_120hpf_BRAI_legacy: (Legacy) Oregon State University Tanguay Lab 120 Hour Post-fertilization zebrafish Assay for Brain Malformation (AID 2283641). In a few lines:
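Tropical 5D wild-type zebrafish embryos were exposed statically in sealed, foil-covered plates at 28C until 120 hpf, with 0.64% (vol/vol) final DMSO. Brain malformation was scored present/absent by brightfield microscopy, relative to DMSO baseline.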
With `COc1cccc([C@H](O)C2CCN(CCc3ccc(F)cc3)CC2)c1OC`, the call was inactive. For `OC12N=C(c3ccccc3)SC1Cc1cc(Cl)ccc12` (stereo not given), the outcome was inactive. Turning to `Oc1ccc2ccccc2c1`, the AC50 is 10.3 µM (active). On to `CCCCCCCCN(C)CCCCCCCC`, for which the outcome was inactive. Turning to `Cc1oc2c(NC(=O)c3c(Cl)cccc3Cl)cccc2c1C(C)(C)O`, the call was inactive.

Regarding `CCCCCCCC[Si](OCC)(OCC)OCC`, the outcome was inactive. Same read-out and setting: in the case of `Clc1cc(Cl)c2c(c1)N=C1CCCCCN1C2` it was “inactive”. On the same count and under the same terms, in the case of `c1ccc2ccccc2c1` it was “inactive”; in that of `O=C(O)Cn1c(=O)n(Cc2ccc(Br)cc2F)c(=O)c2ccc(Cl)cc21`, “inactive”; in that of `O=c1[nH]sc2ccccc12`, “inactive”. Still for that read-out and setting: the result for `CCCCCCCCCCCO` reads “inactive”; that for `CCO[Si](CCCNC(N)=O)(OCC)OCC`, “inactive”; that for `COCC(C)OCC(C)OCC(C)O` (stereo not given), “inactive”. `Cc1ncc(CO)c(CO)c1O`: the call was inactive. On the same count and under the same terms, in the case of `CCOC(=O)O[C@H](C)OC(=O)c1ccc2c(c1)cc(C(=O)NC1CCN(C(C)C)CC1)n2Cc1cc(-c2ccc(Cl)s2)on1` it was “inactive”; in that of `CC(O)CC(C)(C)O` (stereo not given), “inactive”.

On to `CC1=CC(=O)/C(=C(/C)O)C(=O)O1`, for which the call was inactive. Consider `C[C@]12CC[C@@H]3c4ccc(O)cc4CC[C@H]3[C@@H]1CC[C@H]2O`, for which the call was inactive. Take `c1ccc(C[n+]2cccc3ccccc32)cc1`: the call was inactive. With `CC(C)(C)c1cc(/C=C2\SC(N)=NC2=O)cc(C(C)(C)C)c1O`, the result was inactive. As to `CC[C@H](NC(=O)c1cc(F)ccc1NS(=O)(=O)c1cccc2cccnc12)c1ccccc1`, the outcome was inactive. In the case of `Cc1ccc(C(C)C)cc1`, the compound was classed as inactive. Turning to `CCCCOC(=O)CC(CC(=O)OCCCC)(OC(C)=O)C(=O)OCCCC`, the outcome was inactive.

For the compound `CCCCCCCCCCCCO`, the compound was classed as inactive. With `OCCO`, the compound was called inactive. The same measure, in the same setting: in the case of `CCCC(=O)OCCC(C)C` it was “inactive”. Regarding `O=c1ccc2ccccc2o1`, the outcome was inactive.

Take `O=C(O)c1ccccc1-n1cc(C(=O)O)c(=O)c2cc(Nc3c(F)cc(F)cc3Cl)c(Cl)cc21`: the result was inactive.

Turning to `Cc1cc2c(cc1C(F)(F)F)N(C(=O)Nc1ccc(Oc3cccnc3C)nc1)CC2`, the call was inactive. For `CC[C@@H]1C[C@H](N(Cc2cc(C(F)(F)F)cc(C(F)(F)F)c2)C(C)=O)c2cc(C(F)(F)F)ccc2N1C(=O)OC(C)C`, the result was inactive.

For `O=C1O[C@H]([C@@H](O)CO)C(O)=C1O`, the result was inactive. With `Cc1occc1C(=O)Nc1ccc(C(=O)N2CCC(F)(F)/C(=C\C(=O)N3CCC(N4CCCCC4)CC3)c3ccccc32)cc1`, the call was inactive.

`CC(C)(O)c1ccc(CNC(=O)c2cccnc2Oc2ccc3nonc3c2)cc1`: the outcome was inactive. As to `CN1C(=O)CC[C@H]1c1cccnc1`, the compound was classed as inactive. In the case of `O=C=NCCCCCCN=C=O`, the compound was classed as inactive. For the compound `O=C(O)c1ccccc1C(=O)OCc1ccccc1`, the compound was classed as inactive.
